The results in this text go back to PubChem BioAssay (NCATS).

Structures are written as SMILES. Where “and” joins values, the source holds several entries; their conditions need not be identical. Identical values can stand only once. Records with an inconclusive call do not appear. Calls of active or inactive are those of the source. Unless noted, calls come from the whole dose curve; as a rule, active = well fitted curve in the direction sought with a large enough effect; inconclusive = small, poorly fitted or top-dose-only effect, or another doubt; inactive = no such curve, though single readings can be large; an effect the other way counts as inactive or inconclusive.

The target in assay [1] is Mitogen-activated protein kinase 10 (Mus musculus) (UniProt Q61831). The assay can be described thus: JNK3 AlphaScreen Assay (AID 530; active = well fitted curve in either direction with a large enough effect, not every such curve was filed as active;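 note: kinase came from lysate of stimulated human HepG2 cells; signal reports phosphorylation of biotinylated GST-cJun 1-79 at Ser73 with 10 µM ATP; % is set by controls: 0 for no effect and ±100 for the full control effect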). The method in brief:
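Biotinylated GST-cJun(1-79) served as substrate for JNK3 in HepG2 lysates stimulated with IL-1beta and TNF-alpha. ATP was 10 uM final, pH 7.6. Ser73 phosphorylation was quantified by AlphaScreen (680 nm excitation).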
On the technique in general: Alpha assays give light when donor and acceptor beads are brought close together.

A short description of assay [2]: Cell Viability - Renal Proximal Tubule (AID 545).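 Note: cells exposed to compound for 40 hours; 0% = DMSO only and -100% = 100 µM tamoxifen; nearly all actives have a fitted effect of over 40% in size.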 The method in brief: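 Viability taken as intracellular ATP (CellTiter-Glo luminescence) after 40 hr, 37 °C compound treatment of primary proximal tubule cells from rat kidney, 1000 cells/well; Hill-equation fits of qHTS concentration-response data gave AC50.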
The nature of assay [3]: Cell Viability - Mesenchymal (AID 546).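 Note: cells exposed to compound for 40 hours before reading; 0% = DMSO only and -100% = 100 µM tamoxifen.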 The method in brief:
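In this qHTS cytotoxicity format, glomerulus-derived human mesenchymal kidney cells received compound for 40 hr, then luciferase-based ATP quantitation. Concentration-response data were fitted with the Hill equation.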

Assay [4] in a line: Cellular Toxicity (caspase-3) Mesangial (AID 660).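 Note: combined caspase 3 and 7 activity read by Caspase-Glo luminescence; cells exposed to compound for 16 h before the caspase read.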 The method in brief: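 Luminescent Caspase-Glo 3/7 readout (aminoluciferin substrate cleavage, 20 min RT) after 16 h compound exposure at 37 °C of normal human mesangial cells. Signal increase normalized between DMSO basal and 100 uM tamoxifen; Hill-equation AC50.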
A short description of assay [5]: Cellular Toxicity (caspase-3) Renal Proximal Tubule (AID 667).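 Note: cells exposed to compound for 16 hours at 37 °C before detection; 0% = DMSO basal and 100% = 10 µM staurosporine.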 The method in brief: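 Caspase 3/7 activation measured by luminescent aminoluciferin release in primary rat proximal tubule cells after 16 hr compound exposure at 37 °C. AC50 from Hill-fitted concentration-response, scaled between DMSO and 10 uM staurosporine.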
In assay [6] the target is Cytochrome P450 3A4 (Homo sapiens) (UniProt P08684). The assay can be described thus: qHTS Assay for Inhibitors and Substrates of Cytochrome P450 3A4 (AID 884). Note: % is set by controls: 0 for no effect and ±100 for the full control effect; nearly all actives have a fitted effect of over 50% in size. In outline: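 Luminescent readout of luciferin produced by CYP3A4 (20 nM) dealkylation of Luciferin-PPXE, 25 uM (its KM). NADPH-driven reaction ran 60 min at RT after 10 min compound preincubation; data scaled to 57 uM ketoconazole as 100% inhibition.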
Cytochrome P450 3A4 (Homo sapiens), sequence (P08684 whole entry, looked up): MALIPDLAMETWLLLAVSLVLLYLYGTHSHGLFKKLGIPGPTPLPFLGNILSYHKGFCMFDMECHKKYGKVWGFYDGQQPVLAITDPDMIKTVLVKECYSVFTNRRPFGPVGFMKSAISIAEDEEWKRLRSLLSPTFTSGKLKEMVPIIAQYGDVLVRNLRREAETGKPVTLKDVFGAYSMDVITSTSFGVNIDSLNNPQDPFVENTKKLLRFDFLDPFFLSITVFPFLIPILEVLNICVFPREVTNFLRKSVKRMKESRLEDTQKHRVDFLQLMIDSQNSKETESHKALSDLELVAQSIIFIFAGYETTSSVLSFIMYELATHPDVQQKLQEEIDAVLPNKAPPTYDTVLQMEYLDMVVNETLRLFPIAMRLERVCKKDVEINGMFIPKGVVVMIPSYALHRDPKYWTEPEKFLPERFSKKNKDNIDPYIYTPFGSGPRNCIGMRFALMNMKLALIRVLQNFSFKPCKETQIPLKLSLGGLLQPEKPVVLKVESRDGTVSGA

Assay [7] can be described thus: MultiTox-Fluor Cytotoxicity Assay - LYMP1-001 - Live Cells (AID 947).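 Note: 0% = DMSO only and full inhibition = tetraoctylammonium bromide control.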
Assay [8] is described as follows: Cell Viability - LYMP2-005 (AID 967).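 Note: plate controls were DMSO only for no effect and 92 µM tetraoctylammonium bromide control for full effect.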 In outline: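 LYMP2-005 human lymphoblastoid cells (2500/well) were treated with compounds for 24 h at 37 C. Intracellular ATP was then measured by CellTiter-Glo luminescence after 30 min at room temperature. AC50 values came from Hill-equation fits of qHTS concentration-response data.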
A short description of assay [9]: Cell Viability - LYMP2-010 (AID 981).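 Note: cells exposed to compound for 24 hours at 37 °C; % is set by controls: 0 for no effect and ±100 for the full control effect; nearly all actives have a fitted effect of over 55% in size.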 In outline:
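qHTS cytotoxicity, 1536-well: 2500 cells/well, 5 hr settle, 24 hr compound at 37 C, CellTiter-Glo 30 min RT, luminescence read. Decrease in ATP = toxicity; AC50 via standard Hill equation. Positive control tetraoctylammonium bromide.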

Assay [10] in a line: Cell Viability - LYMP2-016 (AID 984).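 Note: cells exposed to compound for 24 hours at 37 °C; % is set by controls: 0 for no effect and ±100 for the full control effect; nearly all actives have a fitted effect of over 55% in size.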 In outline:
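Cytotoxicity was scored by luminescent ATP content (CellTiter-Glo) after 24 h compound exposure at 37 C of a human lymphoblastoid line at 2500 cells/well. Concentration-response data were fitted to the Hill equation for AC50.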

A short description of assay [11]: Cell Viability - LYMP2-024 (AID 988).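 Note: plate controls were DMSO only for no effect and 92 µM tetraoctylammonium bromide for full effect; nearly all actives have a fitted effect of over 60% in size.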 In outline: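 ATP-based luminescence (CellTiter-Glo, 30 min RT) after 24 h compound exposure at 37 C of 2500 lymphoblastoid cells/well; decrease in ATP taken as cytotoxicity. qHTS concentration-response fitted to standard Hill equation for AC50.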
The target of assay [12] is Vitamin D3 receptor (Homo sapiens) (UniProt P11473). The assay can be described thus: qHTS assay for small molecule antagonists of vitamin D receptor signaling (AID 588541; calls by dose curve;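 note: receptor activated by calcitriol during compound treatment; % is set by controls: 0 for no effect and ±100 for the full control effect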). The method in brief: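 VDR-UAS-bla HEK293T cells (2000/well, 2% charcoal-stripped FBS) were treated with titrated compounds plus 1-alpha,25-dihydroxyvitamin D3 (50 nM or 3 nM final) for 16 h at 37 C. CCF4 beta-lactamase fluorescence was read; Hill fits gave IC50.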
Vitamin D3 receptor (Homo sapiens), sequence (P11473 whole entry, looked up): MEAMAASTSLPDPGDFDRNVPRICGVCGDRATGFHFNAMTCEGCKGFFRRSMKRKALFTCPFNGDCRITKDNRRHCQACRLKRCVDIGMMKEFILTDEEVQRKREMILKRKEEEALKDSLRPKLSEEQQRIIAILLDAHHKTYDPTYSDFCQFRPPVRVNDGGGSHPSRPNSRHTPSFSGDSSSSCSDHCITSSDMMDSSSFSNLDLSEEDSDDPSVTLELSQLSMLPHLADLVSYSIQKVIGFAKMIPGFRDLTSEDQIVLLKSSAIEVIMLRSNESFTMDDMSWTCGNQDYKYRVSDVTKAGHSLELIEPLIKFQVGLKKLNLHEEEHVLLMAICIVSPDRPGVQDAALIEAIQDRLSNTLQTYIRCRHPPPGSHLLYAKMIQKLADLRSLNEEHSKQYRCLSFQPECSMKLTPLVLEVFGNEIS
(Quantitative high-throughput screening tests each substance at several concentrations.)

Assay [13] deals with Voltage-gated inwardly rectifying potassium channel KCNH2 (Homo sapiens) (UniProt Q12809). Put plainly: qHTS Assay for Small Molecule Inhibitors of the Human hERG Channel Activity (AID 588834).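 Note: top concentration of the series differs between compounds; % is set by controls: 0 for no effect and ±100 for the full control effect; lower thallium flux fluorescence means stronger hERG block; nearly all actives have a fitted effect of over 50% in size.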 In outline:
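hERG block measured as reduced thallium-dye (FluxOR) fluorescence after stimulation buffer addition, read over 2 min. Cells were hERG-BacMam-transduced U2OS exposed to compound ~10 min […]; concentration-response fitted with Hill equation for AC50.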

A short description of assay [14]: qHTS assay for small molecule disruptors of the mitochondrial membrane potential - 1 hr assay (AID 651754; calls by dose curve; note: nearly all actives have a fitted effect of over 35% in size; note: potency is the fitted concentration of half-maximal effect). In outline:
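Read-out: dye fluorescence at 490 nm ex/535 nm em (monomers) and 540 nm ex/590 nm em (aggregates) in HepG2 cells. Compound exposure 1 hr at 37C, followed by 30 min dye loading.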

Assay [15] can be described thus: qHTS assay for cell viability of HEK293 cells (AID 743288). Note: % is set by controls: 0 for no effect and ±100 for the full control effect; nearly all actives have a fitted effect of over 50% in size. The following applies: ATP luminescence (CellTiter-Glo), 18 h, stronger effect = lower value. The method in brief: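 Readout is luciferase-coupled ATP content (CellTiter-Glo luminescence, 30 min room temperature) as a measure of metabolically competent cells. Parental HEK293 cells were plated 5 h or more before compound addition, then treated 18 h at 37 C.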

The nature of assay [16]: qHTS assay for small molecule activators of the human pregnane X receptor (PXR) signaling pathway (AID 720659; call rule not given here; note: 0% is about no effect).
Assay [17] can be described thus: Cell Viability - N2a (AID 540).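 Note: cells exposed to compound for 40 h at 37 °C; plate controls were DMSO alone for no effect and tamoxifen control for full effect; nearly all actives have a fitted effect of over 45% in size.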 The following applies: N2a mouse neuroblastoma cell viability; activity change, negative = cytotoxicity: at 92.2 µM (top of the series). In outline:
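N2a mouse neuroblastoma, 1500 cells/well, 5 hr settle; compound 40 hr, 37 °C; CellTiter-Glo 20 min RT; luminescence; Hill-fit AC50.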

The nature of assay [18]: Cell Viability - HUV-EC-C (AID 542).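 Note: cells exposed to compound for 40 hours; % is set by controls: 0 for no effect and ±100 for the full control effect; nearly all actives have a fitted effect of over 35% in size.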 The method in brief: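 Luminescent ATP read-out (CellTiter-Glo, 20 min room temperature) after 40 hr compound treatment of HUV-EC-C cells at 37 °C. Concentration-response data fitted with the standard Hill equation to give AC50; tamoxifen and doxorubicin served as positive controls.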
Assay [19] is described as follows: qHTS assay for small molecule antagonists of retinoid X receptor alpha signaling (AID 588546).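 Note: cells stimulated with 9-cis-retinoic acid as agonist; % is set by controls: 0 for no effect and ±100 for the full control effect.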 Particulars: HEK293T RXRa-UAS-bla, beta-lactamase ratio, antagonist mode; measured here: W530 green channel, cytotoxicity proxy. In outline:
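Beta-lactamase reporter inhibition, read as CCF4 fluorescence ratio (ex 405, em 460/530 nm) after 2 h at RT. HEK293T UAS-bla cells, 2500/well, were stimulated with 9-cis-RA at 500 or 100 nM final alongside test compound for 18 h at 37 C.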

Assay [20] deals with Nuclear receptor subfamily 1 group I member 2 (Rattus norvegicus) (UniProt Q9R1A7). Put plainly: qHTS assay for small molecule activators of the rat pregnane X receptor (rPXR) signaling pathway (AID 651751; call rule not given here; note: 0% is about no effect). Particulars: rPXR reporter cells, luciferase (One-Glo), 24 h.
Nuclear receptor subfamily 1 group I member 2 (Rattus norvegicus), sequence (Q9R1A7 whole entry, looked up): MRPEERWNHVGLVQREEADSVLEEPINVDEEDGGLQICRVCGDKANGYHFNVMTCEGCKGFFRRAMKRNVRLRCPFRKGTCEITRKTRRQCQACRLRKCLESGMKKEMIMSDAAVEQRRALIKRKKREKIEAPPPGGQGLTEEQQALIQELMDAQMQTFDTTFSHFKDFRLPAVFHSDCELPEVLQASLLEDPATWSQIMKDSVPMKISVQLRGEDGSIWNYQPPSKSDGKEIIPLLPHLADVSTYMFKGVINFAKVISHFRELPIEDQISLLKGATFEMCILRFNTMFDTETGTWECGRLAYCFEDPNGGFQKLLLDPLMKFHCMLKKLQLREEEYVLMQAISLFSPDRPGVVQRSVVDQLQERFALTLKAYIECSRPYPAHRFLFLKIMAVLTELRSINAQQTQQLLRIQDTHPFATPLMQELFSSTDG

Voltage-gated inwardly rectifying potassium channel KCNH2 (Homo sapiens), sequence (Q12809 whole entry, looked up): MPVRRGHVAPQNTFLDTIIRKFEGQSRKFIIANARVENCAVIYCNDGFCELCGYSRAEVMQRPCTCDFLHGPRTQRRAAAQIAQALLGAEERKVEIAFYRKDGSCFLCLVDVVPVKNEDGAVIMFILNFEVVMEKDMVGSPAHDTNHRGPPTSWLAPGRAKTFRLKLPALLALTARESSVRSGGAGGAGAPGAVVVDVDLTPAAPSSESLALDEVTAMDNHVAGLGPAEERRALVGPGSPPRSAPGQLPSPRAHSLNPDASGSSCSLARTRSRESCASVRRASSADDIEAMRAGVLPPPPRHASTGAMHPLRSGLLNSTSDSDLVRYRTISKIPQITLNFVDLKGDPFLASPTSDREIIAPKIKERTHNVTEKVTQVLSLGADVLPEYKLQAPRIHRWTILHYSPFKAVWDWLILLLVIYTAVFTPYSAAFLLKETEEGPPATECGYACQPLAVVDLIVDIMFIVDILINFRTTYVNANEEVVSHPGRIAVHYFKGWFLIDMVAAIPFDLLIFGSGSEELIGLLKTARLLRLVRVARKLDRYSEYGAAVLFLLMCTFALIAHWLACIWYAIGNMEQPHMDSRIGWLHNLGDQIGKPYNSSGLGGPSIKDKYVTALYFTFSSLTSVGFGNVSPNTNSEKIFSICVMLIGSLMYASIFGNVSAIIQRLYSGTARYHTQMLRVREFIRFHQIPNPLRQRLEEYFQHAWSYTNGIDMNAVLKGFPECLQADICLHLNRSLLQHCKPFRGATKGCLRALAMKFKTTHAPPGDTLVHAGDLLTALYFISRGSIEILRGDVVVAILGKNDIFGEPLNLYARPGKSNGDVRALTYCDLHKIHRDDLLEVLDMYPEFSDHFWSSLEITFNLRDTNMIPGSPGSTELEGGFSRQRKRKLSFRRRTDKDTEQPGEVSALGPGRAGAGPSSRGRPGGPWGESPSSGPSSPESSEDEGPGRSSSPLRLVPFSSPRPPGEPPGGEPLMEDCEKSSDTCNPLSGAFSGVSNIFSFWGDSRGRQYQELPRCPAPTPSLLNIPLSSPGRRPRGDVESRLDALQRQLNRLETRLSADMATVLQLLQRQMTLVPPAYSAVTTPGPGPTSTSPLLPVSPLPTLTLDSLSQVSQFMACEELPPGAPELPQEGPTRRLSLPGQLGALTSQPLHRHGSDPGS

Take `Nc1ccc([N+](=O)[O-])cc1[N+](=O)[O-]`: the Potency entry in assay [1], in assay [3], in [6], in [8], in assay [9] and in [10] was “inactive” each time. Moreover, the Potency entry in assay [11] and in [13] was “inactive” in each case. Besides, the molecule was called inactive in assay [2], in [4], in assay [5], in [7], in assay [12] and in [16]. Also, the Potency in [14] is 18.8 µM (active). The max response in assay [15] is 2.24% (inactive).
`O=Cc1ccc2c(c1)OCO2`: the Potency entry in assay [1], in [17], in [18], in assay [6], in assay [8] and in assay [10] was “inactive” throughout. The Potency result in assay [11], in assay [13] and in assay [14] was “inactive” in each case. Also, the call in assay [2], in assay [4], in assay [5], in [7], in assay [12] and in [16] was inactive. For the same molecule, the max response in assay [19] is -8.14%; in assay [15], -0.123% (inactive); in assay [20], 2.27% (inactive).
Take `CCOP(=S)(OCC)SCCSCC`: the Potency result in [17], in assay [18], in [3], in assay [8], in [10] and in assay [11] was “inactive” each time. The Potency entry in [14] was “inactive”. Besides, the molecule was classed as inactive in assay [2], in assay [4], in assay [5] and in assay [7]. Also, the max response is 7.97% and -18.3% in assay [19]; -9.57% (inactive) and -7.92% (inactive) in assay [15]; 1.52% (inactive) and -3.09% (inactive) in assay [20].
For the molecule `c1ccc(OCC2CO2)cc1` (centres undefined), the Potency entry in assay [1], in assay [17], in assay [18], in [3], in assay [6] and in [8] was “inactive” in each case. Moreover, the Potency result in assay [9], in [13] and in [14] was “inactive” each time. Besides, the result in assay [2], in assay [5], in assay [12] and in assay [16] was inactive. For the same molecule, the values for the max response in assay [19], in assay [15] and in assay [20] were 6.84%, 5.64% (inactive) and -1.75% (inactive), respectively.
As for `Cc1ccc(N)c(N)c1`, the Potency entry in [1], in [18], in [3], in [10] and in assay [13] was “inactive” throughout. Moreover, the call in assay [2], in assay [4], in assay [5] and in assay [12] was inactive. Further, the max response in [19] was 1.53%; in assay [15], -20.1% (inactive).
For `O=[N+]([O-])c1cccc(O)c1`, the Potency result in [1], in assay [18], in assay [3], in assay [6], in assay [8] and in assay [9] was “inactive” throughout. Besides, the Potency entry in assay [10], in assay [11] and in assay [13] was “inactive” each time. Moreover, the outcome in [2], in [4], in [5], in [7], in assay [12] and in assay [16] was inactive. For the same molecule, the max response in assay [19] is -2.66%; in assay [15], -8.12% (inactive); in assay [20], 6% (inactive).
For the molecule `Nc1ccc(Oc2ccc(N)cc2)cc1`, the Potency result in assay [1], in [17], in [18], in [3], in assay [8] and in [9] was “inactive” each time. Further, the Potency result in assay [13] and in [14] was “inactive” each time. Also, the molecule was called inactive in [2], in assay [4] and in assay [16]. Moreover, the max response was -3.97% and -1.47% in [19]; -1.7% (inactive) and -3.88% (inactive) in assay [15]; 6.46% (inactive) and 5.6% (inactive) in assay [20].
On to `O=C(Cl)c1ccccc1F`, for which the Potency result in assay [1], in assay [17], in [3], in [6], in assay [8] and in assay [9] was “inactive” in each case. Besides, the Potency entry in assay [10], in [11], in [13] and in assay [14] was “inactive” each time. Moreover, the molecule was called inactive in assay [4], in [5], in assay [7], in [12] and in assay [16]. The max response in assay [19] is -4.19%; in assay [20] it was 4.78% (inactive).
